14-3-3 Bad PPI: disrupts binding of bovine 14-3-3 zeta to phospho-Bad peptide | inhibition, % at 21.7 µM | AID 781 | TR-FRET 14-3-3zeta/Dy647-pBad peptide displacement, 1 h | 220,000 tested, 0.71% active;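 active means inhibition above about 70%, limit read from the data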;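 further: 0% = full 14-3-3 plus peptide FRET controls and 100% = background without 14-3-3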
ROMK primary: modulates human ROMK potassium channel activity. P48048. 130,000 tested, 2% active. B-score at 10 µM. AID 1918. Tet-inducible ROMK, thallium flux fluorescence; actives lie on both sides;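 active means signal ratio slope over the read window, or its plate-corrected B-score, at least 3 SD from the plate mean, either direction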;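 further: B-score of the F/F0 ratio slope over 7 to 12 s after thallium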
Target sequence (P48048 whole entry, looked up): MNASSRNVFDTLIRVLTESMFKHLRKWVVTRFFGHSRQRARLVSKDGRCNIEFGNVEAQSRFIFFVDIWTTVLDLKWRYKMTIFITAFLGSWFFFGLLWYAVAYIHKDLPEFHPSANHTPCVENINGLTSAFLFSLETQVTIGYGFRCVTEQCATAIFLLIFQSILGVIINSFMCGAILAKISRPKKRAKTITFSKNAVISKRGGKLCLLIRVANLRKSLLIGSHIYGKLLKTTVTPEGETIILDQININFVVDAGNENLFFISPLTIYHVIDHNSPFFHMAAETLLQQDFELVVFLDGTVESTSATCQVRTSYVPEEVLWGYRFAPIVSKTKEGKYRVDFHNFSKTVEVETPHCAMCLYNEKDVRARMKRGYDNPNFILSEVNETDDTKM
m-calpain inh: calpain II (pig) inhibition | purified calpain II, fluorogenic peptide substrate, 30 min | inhibition, % at 16 µM | 220,000 tested, 0.37% active | AID 1236;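 active means inhibition above about 50%, limit read from the data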
Efa HMGR inh: E. faecalis class II HMG-CoA reductase inhibition; purified E. faecalis HMGR, NADPH absorbance 340 nm kinetic; inhibition, % at 10 µM; 190,000 tested, 0.41% active; AID 1066;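 active means inhibition above a set limit, the median over all tested compounds plus 3 SD, cut at about 9.5% in these data; inconclusive means no clear call, values can overlap the other calls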;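 further: enzyme runs in reverse so mevalonate oxidation gives rising NADPH absorbance; 0% = complete reaction with DMSO and 100% = background rate lacking mevalonate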
TNF necrop inh: blocks TNF-alpha induced death of Jurkat FADD-/- cells; Jurkat FADD-/- TNF necroptosis rescue, ATP luminescence, 24 h; 0 = TNF only, 100 = no-TNF cells; activation (protection from cell death), % at 10 µM; 220,000 tested, 0.068% active;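 active means activation, meaning protection from cell death, of at least 50% relative to plate controls; inactive means activation below 50%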;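 further: necroptosis triggered by 40 ng/mL TNF-alpha added together with compound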
L929 necroptosis: L929 zVAD cell death inhibition; viability rescue, % at 10 µM; L929 zVAD necroptosis rescue, ATP luminescence, 24 h; with zVAD 60 µM; 220,000 tested, 0.38% active; AID 1377;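 active means activation, scaled between plate controls, above about 75%, limit read from the data; inactive means activation under that limit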;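 further: 0% = zVAD with DMSO and 100% = DMSO alone without zVAD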
ROMK hit retest: human ROMK channel modulation, retest confirmation; shares compounds with ROMK primary; ROMK thallium flux, fluorescence ratio; stronger effect = lower value; normalized thallium flux (F/F0 slope) at 10 µM; 3,000 tested, 54% active;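 active means Flux at 10 µM at least 3 SD below or above vehicle control mean in one or both replicates; inconclusive means no clear call, values can overlap the other calls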
The depositor's hits bear a star; ? = inconclusive; . = no result shown. A selection: hits, their analogues and other compounds. The true share with any hit is near 3%.

SMILES | 14-3-3 Bad PPI | ROMK primary | m-calpain inh | Efa HMGR inh | TNF necrop inh | L929 necroptosis | ROMK hit retest
Cc1cc([N+](=O)[O-])ccc1NC(=O)C[n+]1ccc(N(C)C)cc1 | 0 | . | 8 | -4 | -1 | 1 | .
COc1nccnc1NS(=O)(=O)c1ccc(N=Cc2c(C)[nH]n(-c3ccc(C)c(C)c3)c2=O)cc1 | 5 | 2.3* | -23 | -4 | -10 | 1 | 0.086
CC(=O)c1c(C)[nH]c(C(=O)NCc2cccc(Cl)c2)c1C | -2 | -1.6 | 13 | 3 | 3 | 5 | .
O=C1C2C3c4ccccc4C(c4ccccc43)C2C(=O)N1Cc1cccnc1 (centres undefined) | 11 | -0.037 | -11 | 3 | -2 | 0 | .
O=C(Nc1ccc(O)cc1)C1CC=CCC1 (centres undefined) | . | . | -6 | 3 | -5 | 0 | 0.073
N=c1n(Cc2ccc(Cl)cc2)c2ccccc2n1CC(O)COc1ccccc1 (centres undefined) | 1 | -4.2* | 35 | -7 | -8 | 10 | 0.054*
Cc1csc2c(N3CCN(C(=O)Nc4ccc(OC(F)(F)F)cc4)CC3)ncnc12 | -8 | . | 18 | . | 0 | 4 | 0.072
O=C1c2ccccc2NC(c2ccc(-c3ccc(Br)cc3)o2)N1O (centres undefined) | -6 | . | -12 | 7 | -12 | 2 | .
CC(=O)c1ccc(S(=O)(=O)Nc2ccc(-c3cn4c(n3)SCC4)cc2)cc1 | -16 | . | -276 | -1 | 1 | 16 | .
CC(=O)n1cc(N(C(=O)CCl)c2ccccc2)c2ccccc21 | 0 | -2.8* | -23 | . | -28 | 60 | ?
CC(/C=N/Nc1ncc(C)c(=O)[nH]1)=C\c1ccccc1 | -9 | 0.076 | 4 | -5 | 2 | 20 | .
Cc1ccccc1C1c2[nH]c3ccccc3c2CCN1Cc1cccn1-c1ncccn1 (centres undefined) | -4 | . | -64 | . | -1 | 0 | .
Cc1ccc(CNc2nc(Cl)c(C#N)s2)cc1 | -2 | 1.1* | 76* | 3 | 2 | 2 | 0.081
CC(C)c1ccc(/C=C/c2ccc(=O)n(C)n2)cc1 | -2 | -0.78 | -222 | -2 | -4 | 4 | .
Cc1cc(NC(=O)Cc2ccccc2)ccc1NC(=O)c1cccs1 | -6 | 0.066 | -11 | -1 | 0 | 2 | .
CCN(CC)c1ccc(N=Cc2cc(Br)ccc2O)cc1 | -14 | -5.6* | -26 | 7 | -4 | 0 | 0.064*
CC(C)(C)c1ccc(-c2cn(-c3ccc(Br)cc3)c3[n+]2CCCS3)cc1 | -9 | -2.5* | -4 | -6 | -6 | 3 | 0.055*
C=CCOC(=O)c1cn(CC)c2nc(C)ccc2c1=O | 20 | 0.14 | -28 | -1 | -1 | -1 | .
O=C(NCC1CCCN(C(=O)c2cscn2)C1)c1ccc(-c2ccccc2)cc1 (centres undefined) | 0 | 1.2 | 5 | 1 | -1 | 2 | .
N=c1n(Cc2ccccc2)c2ccccc2n1CC(O)c1ccco1 (centres undefined) | -3 | -2.5* | 6 | -2 | 1 | 0 | 0.061*
CC(C)(CN1CCc2ccccc2C1)NS(=O)(=O)c1ccccc1 | 2 | . | -6 | . | 1 | 1 | .
Cc1cc(NC(=O)c2noc3c2CCc2ccccc2-3)n(-c2ccccc2)n1 | 15 | . | -33 | -4 | 2 | 2 | 0.083
COc1ccc(N2C(=O)C(CC(N)=O)N(NC(=O)CCc3ccccc3)C2=O)cc1 (centres undefined) | 0 | -0.13 | -6 | 4 | 0 | 11 | .
O=C(O)c1cccc(N/N=C/C2=C(Cl)c3cc(Cl)ccc3SC2)c1 | 60 | 0.76* | 58* | -4 | 0 | 1 | 0.08
O=C(N/N=C/c1ccsc1)c1cc(-c2ccncc2)nc2ccccc12 | -8 | 3* | 15 | -1 | -15 | 0 | 0.081
C(#CCN1CCOCC1)COCCOC(c1ccccc1)c1ccccc1 | -18 | 1* | 16 | 0 | -1 | 0 | 0.076
COC(=O)c1ccccc1NC(=O)N[C@@H](C)C(=O)OC | -1 | . | -5 | 0 | 1 | 1 | .
